# Bioassay records (PubChem)
# PfHsp90 yeast 2 = growth inhibition of yeast expressing Plasmodium Hsp90. inhibition, % at 9.4 µM. 310,000 tested, 0.32% active. AID 504621. S. cerevisiae expressing PfHsp90, BacTiter-Glo ATP, 48 h; yeast lacking PDR1 and PDR3 efflux regulators;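 active = every replicate shows inhibition above about 80%, whatever the replicate mean, limit read from the data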;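 note: 0% = DMSO neutral controls and 100% = 20 µM radicicol positive controls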
# V-ATPase pHluor = regulators of yeast V-ATPase proton transport; S. cerevisiae, pHLuorin cytosolic pH fluorescence; response, % at 10 µM; 350,000 tested, 0.37% active; AID 504577; in the data active = response mostly above about 7.3%, no sharp cut-off; inactive = mostly below about 5.4%; note: actives read high
# TIM10 inh = inhibits growth of TIM10 yeast strain. S. cerevisiae TIM10 strain growth, BacTiter-Glo luminescence, 24 h. inhibition, % at 10 µM. 330,000 tested, 1.4% active. AID 463195;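 active = inhibition of 40% or more at the single tested concentration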;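 note: wild-type TIM10 isogenic control strain grown at permissive 25 °C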
# tim23-1 inh = growth inhibitors of tim23-1 mutant yeast; inhibition, % at 20 µM; 330,000 tested, 1.3% active; S. cerevisiae tim23-1 growth, BacTiter-Glo luminescence, 24 h;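 active = growth inhibition of the mutant yeast at or above 50%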;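 note: temperature-sensitive mutant grown at 25 °C; plate controls were DMSO-treated mutant yeast for no effect and medium wells lacking yeast for full effect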
# tim10-1 inh = inhibits growth of tim10-1 mutant yeast | 330,000 tested, 2.2% active | S. cerevisiae tim10-1 ts strain growth, BacTiter-Glo, 24 h | inhibition, % at 20 µM;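 active = inhibition of at least 40%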;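 note: mutant grown at 25 °C; 0% = DMSO wells with yeast and 100% = wells holding no yeast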
# tim10-1 confirm = tim10-1 yeast growth inhibition, confirmed; 7,400 tested, 56% active; inhibition, % at 20 µM; shares compounds with tim10-1 inh; AID 463213; S. cerevisiae tim10-1 ts strain growth, BacTiter-Glo, 24 h;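 active = inhibition of yeast growth at or above a set limit in either of two repeat tests at 20 µM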;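 note: tim10-1 mutant grown at permissive 25 °C to find synthetic lethal compounds; 0% = DMSO yeast wells and 100% = medium wells without yeast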
# TIM10 conf = confirmation of TIM10 yeast growth inhibitors | S. cerevisiae tim10 strain growth, BacTiter-Glo luminescence, 24 h | AID 463215 | shares compounds with TIM10 inh | inhibition, % at 10 µM | 4,600 tested, 63% active;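 active = inhibition of yeast growth at or above a set limit in either of two replicates at 10 µM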;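 note: this counterscreen used the strain with wild-type TIM10; 0% = yeast with DMSO and 100% = medium wells lacking yeast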
# * hit, by the source's call; / = not tested or not shown. Most compounds without a hit are left out; they make up all but 3.7% or so of the library.
SMILES,PfHsp90 yeast 2,V-ATPase pHluor,TIM10 inh,tim23-1 inh,tim10-1 inh,tim10-1 confirm,TIM10 conf
Clc1ccc(Cc2nnc(-c3ccccc3Br)o2)cc1,-5.4,7.7,-9.3,4.2,13.2,/,/
CCN1CCN(c2cc3c(nn2)Oc2ccccc2N3C)CC1,19.8,8.8,77.3*,44.6,44.2*,56.7*,71.1*
Cc1cccc(Cc2c(C)nc3c(C(=O)NCc4ccco4)cnn3c2C)c1,/,-7.1,47.6*,44.5,41.0*,42.1*,39.8*
Cc1c(Cl)cccc1NC(=S)N=Nc1c(O)n(CN2CCOCC2)c2ccccc12,106.8*,0.5,53.2*,39.9,59.0*,48.7*,30.4*
Cc1cc(N2CCC(C(=O)Nc3ccc(F)cc3)CC2)nc(-c2ccccc2)n1,-11.0,-1.8,43.1*,11.5,49.3*,30.2,-8.6
O=C(C=Cc1cccs1)c1cccs1,/,3.1,/,/,/,/,/
Cc1cccc(N2CCN(C(=O)c3ccc(Cl)c(S(=O)(=O)NCc4ccco4)c3)CC2)c1C,3.3,3.5,50.5*,44.0,44.8*,39.0*,39.9*
COc1ccc2c(c1)OC[C@H]1[C@H]2N2C(=O)c3cc(F)ccc3NC(=O)[C@@]2(C)[C@H]1c1ccccc1,-11.5,-1.3,13.7,37.7,7.5,/,/
O=C(Nc1cccc(-n2cnnn2)c1)c1cnccc1Cl,-7.3,3.4,9.0,6.3,10.2,/,/
Cc1ccc(C)c(-n2c(C)cc(/C=N/NC(=O)c3c(C)nc4cc(C)ccn34)c2C)c1,/,1.3,41.8*,38.7,53.4*,31.5,27.0
COc1ccc2[nH]cc(/C=C/C(=O)c3ccccc3)c2c1,20.8,6.5,71.0*,37.3,60.6*,52.3*,73.8*
O=C(/C=C/c1c[nH]c2ccccc12)c1ccccc1,32.6,-3.3,52.9*,17.7,45.0*,36.8*,-15.9
CC(C)NS(=O)(=O)c1ccc(NCCCn2ccnc2)c([N+](=O)[O-])c1,6.6,-2.8,-6.7,-11.5,-5.1,/,/
Cc1ccc(S(=O)c2snnc2C)cc1 (configuration not stated),-14.6,-0.1,13.0,7.4,-0.8,/,/
CCN(CC)CCn1c2ccccc2c2cnc(N)c(C#N)c21,-44.9,3.0,85.9*,41.3,67.1*,72.8*,85.5*
C=CCc1c(C)c(C#N)c2nc3ccccc3n2c1NCCN(C)C,108.8*,-0.7,80.1*,43.0,49.2*,60.0*,84.8*
Cc1onc(-c2c(F)cccc2Cl)c1C(=O)N1CCCCC1,-70.4,3.3,10.9,21.7,15.5,/,/
CCOC(=O)N1CCN(S(=O)(=O)c2ccc(C(=O)N(CCN(CC)CC)c3nc4ccc(C)cc4s3)cc2)CC1,-22.8,-2.7,40.0,31.3,48.0*,35.0*,14.0
CCC(=O)Nc1c(-c2ccc(Cl)cc2)c(=O)c2ccccc2n1C,-29.9,-1.0,-3.6,0.5,4.6,/,/
CC1CCC2C(C1)c1sc(=O)[nH]c1SC2(C)C (configuration not stated),-187.4,-2.7,41.2*,23.6,51.2*,40.6*,41.0*
CCc1c(C)nc2cc(-c3ccc(OC)c(OC)c3)nn2c1N1CCCC1,-14.2,0.7,41.6*,48.8,41.3*,-0.8,20.6
O=S(=O)(NCCNc1ncc(C(F)(F)F)cc1Cl)C(F)(F)F,8.2,1.6,44.7*,46.7,54.7*,45.6*,13.1
Cc1cc(C)c(C(=O)COC(=O)c2ccc([N+](=O)[O-])o2)cc1C,-30.5,-0.7,-2.1,41.0,8.7,/,/
O=c1[nH]cnc2cc(-c3ccc(Br)cc3)sc12,2.1,4.2,2.3,7.4,9.9,/,/
Cc1ccc(-n2c(-c3cccc(C)c3)n[nH]c2=S)cc1,-3.6,-5.3,45.6*,30.8,42.7*,14.7,16.2
SMILES,PfHsp90 yeast 2,V-ATPase pHluor,TIM10 inh,tim23-1 inh,tim10-1 inh,tim10-1 confirm,TIM10 conf
CCCc1cc(NCC2CCCO2)n2c(nc3ccccc32)c1C#N (configuration not stated),32.8,3.3,40.9*,45.4,40.8*,37.0*,24.8
CCOC(=O)N1CCN(C(=O)c2ccc3c(c2)NC(=O)/C(=C\c2cccc(C)c2)S3)CC1,-4.5,6.4,15.8,26.4,31.2,/,/
CN(C)C(CNC(=O)c1cccc(S(=O)(=O)NCc2ccccc2)c1)c1ccccc1 (configuration not stated),/,5.5,-10.6,0.7,-1.5,/,/
COc1ccc(C)cc1N(C(=O)c1ccc(C#N)cc1)C1=NC(C)(C)CS1,34.2,-3.1,5.0,10.8,40.0,-2.5,/
Fc1ccc(N2CCN(c3nc(CN4CCOCC4)nc4scc(-c5ccccc5)c34)CC2)cc1,-9.2,2.1,40.5*,48.6,54.8*,33.8*,33.9*
CN(C(=O)c1ccccc1-c1ccccc1C(=O)O)c1ccccc1,-7.1,-2.2,-4.6,12.8,10.2,/,/
O=C1OCC(CO)(CO)N=C1NNc1ccc(Cl)c(Cl)c1,100.7*,2.3,42.4*,8.0,48.7*,-4.2,41.0*
CS(=O)(=O)N(CC(=O)N1CCCCCC1)c1cc(Cl)ccc1Cl,-19.2,-2.5,1.8,9.0,18.3,/,/
COc1ccc(C(=O)Cn2c(C(=O)/C=C/c3ccccc3)nc3ccccc32)cc1,-18.5,3.1,41.5*,18.6,49.4*,43.5*,35.5*
Cc1ccc(C(=O)NCCC2=CCCCC2)cc1S(=O)(=O)N1CCOCC1,/,-2.8,-6.4,23.1,19.7,/,/
CCc1nnc(N/N=C/c2cc(Br)c(O)cc2O)n1N,-8.1,-1.2,2.0,4.0,5.3,/,/
COc1ccc(Br)cc1CN(C)C(=O)CNC(=O)c1ccc2ccccc2c1,11.2,-2.6,13.5,26.4,15.2,/,/
O=C(OCn1ncc(Cl)c(Cl)c1=O)c1ccccc1Cl,60.8,4.6,/,/,/,/,/
Nn1c(Nc2ccccc2)nc2sc3c(c2c1=O)CCCC3,7.7,-2.1,51.1*,22.7,45.2*,24.1,25.0
O=C(/C=C/c1cccc([N+](=O)[O-])c1)n1cnc2ccccc21,14.0,0.8,45.1*,47.5,46.2*,42.9*,38.8*
O=C(NCC(=O)N1CCCCC1)c1ccc2ccccc2c1,5.4,3.7,0.4,10.5,4.8,/,/
O=C(Cc1ccccc1Cl)Nc1cccc(S(=O)(=O)N2CCCCCC2)c1,0.5,1.4,4.5,29.8,16.0,/,/
CC(C)c1ccc(/C=c2\sc3nc(-c4ccncc4)nn3c2=O)cc1,16.2,-12.3,43.7*,47.2,49.3*,30.1*,4.2
O=C(Nc1cccc(S(=O)(=O)N2CCCCC2)c1)c1ccc2ccccc2n1,-36.9,0.4,40.6*,25.1,44.3*,21.2,5.2
